Source: PubChem BioAssay (Tox21)
Values joined by “and” are separate entries in the source; they are usually repeats but may differ in a detail not shown here. Equal entries are not always repeated. Results filed as inconclusive are left out. A call without a number means that no potency is given here. Some compounds were tested as several samples or in several runs, with calls that do not always agree. Active and inactive are the calls of the source. Unless noted, calls come from the whole dose curve; as a rule, active = well fitted curve in the direction sought with a large enough effect in the repeat runs; inconclusive = weak or mixed curves; inactive = no such curve, though single readings can be large; an effect the other way counts as inactive or inconclusive.

Experiments:
[1] = qHTS assay to identify small molecule antagonists of the estrogen related receptor (ERR) signaling pathway from Tox21 library - cell viability counter screen (AID 1224834); note: nearly all actives have a fitted effect of over 30% in size
Outline: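 Fluorescence from CellTiter-Fluor gives the viability read-out, taken 30 min after reagent addition. Before that, ERR cells seeded 6 h earlier were incubated with compounds for 17.5 h at 37 C.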

[2] = molecular target: Luciferin 4-monooxygenase (Photinus pyralis) (UniProt P08659); test: qHTS assay to identify small molecule inhibitors of firefly luciferase (AID 1224835); note: nearly all actives have a fitted effect of over 25% in size
Outline: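 Biochemical qHTS: compounds run as interplate titrations against purified firefly enzyme, with D-luciferin and ATP each at its KM concentration. Light output recorded by CCD imaging.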

[3] = qHTS assay to identify small molecule agonists of the constitutive androstane receptor (CAR) signaling pathway - cell viability counter screen (AID 1224836); note: nearly all actives have a fitted effect of over 45% in size
Outline: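 HepG2 cells stably carrying hCAR and a CYP2B6-2.2kb reporter were plated 4 h, then given compounds at 15 concentrations plus PK11195 (final 0.75 uM). After 23 h at 37 C, viability was read by CellTiter-Fluor fluorescence.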

[4] = qHTS assay to identify small molecule antagonists of the constitutive androstane receptor (CAR) signaling pathway - cell viability counter screen (AID 1224837); note: nearly all actives have a fitted effect of over 45% in size
Outline: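 HepG2-CYP2B6-hCAR cells, 2500/well, 4 hr pre-incubation; compound titration, 15 conc.; CITCO 50 nM final; 23 hr, 37 C/5% CO2; CellTiter-Fluor, fluorescence intensity.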

[5] = molecular target: Nuclear receptor subfamily 1 group I member 3 (Homo sapiens) (UniProt Q14994); test: qHTS assay to identify small molecule agonists of the constitutive androstane receptor (CAR) signaling pathway (AID 1224839);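 note: HepG2 cells stably carrying human CAR and a CYP2B6 luciferase reporter; nearly all actives have a fitted effect of over 15% in size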
Outline: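 HepG2 cells stably expressing hCAR and a CYP2B6-2.2kb luciferase reporter were treated with compounds at 15 concentrations plus 0.75 uM PK11195 (final) for 24 h at 37 C; luminescence was read after ONE-Glo addition.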

[6] = qHTS assay to identify small molecule antagonists of the estrogen related receptor signaling pathway with the pleiotropic PPARgamma coactivator (PGC) from Tox21 10K library - cell viability counter screen (AID 1224840; active = well fitted cell-killing curve with a large enough effect in the repeat runs, not every such curve was filed as active; note: nearly all actives have a fitted effect of over 40% in size)
Outline: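 PGC/ERR cells, 2,000/well; 6 h pre-incubation 37 C/5% CO2; cpd in DMSO via pin tool; 17.5 h 37 C; CellTiter-Fluor, 30 min; fluorescence.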

[7] = qHTS assay to identify small molecule antagonists of the estrogen related receptor signaling pathway with the pleiotropic PPARgamma coactivator (PGC) from Tox21 10K library (AID 1224841; call rule not given here; note: actives are mostly falling curves and most rising ones were filed inactive; nearly all actives have a fitted effect of over 50% in size)
Outline: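 PGC/ERR cell line, 2,000 cells/well; 6 h pre-incubation 37 C/5% CO2; compounds (DMSO) pinned in; 18 h, 37 C; One-Glo, 30 min RT; luminescence.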

[8] = qHTS assay to identify small molecule agonists of the estrogen related receptor signaling pathway with the pleiotropic PPARgamma coactivator (PGC) from Tox21 10K library (AID 1224842); note: nearly all actives have a fitted effect of over 15% in size
Outline: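 PGC/ERR reporter cell line, 2,000 cells per well, incubated 6 h at 37 C before 23 nL compound in DMSO was added. After 18 h at 37 C, One-Glo luminescence read following 30 min at room temperature.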

[9] = molecular target: Thyrotropin receptor (Homo sapiens) (UniProt P16473); test: qHTS assay to identify small molecule agonists of the thyroid stimulating hormone receptor (TSHR) signaling pathway (AID 1224843; calls by dose curve; note: nearly all actives have a fitted effect of over 45% in size)
Outline: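 TSHR-HEK293 cells in agonist mode, 30 min room-temperature step, then cAMP measured by competitive HTRF (cAMP-d2 with anti-cAMP cryptate) after 1 h at room temperature. Tested at 15 concentrations in triplicate.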

[10] = qHTS assay to identify small molecule agonists of the hypoxia (HIF-1) signaling pathway - cell viability counter screen (AID 1224844; calls by dose curve; note: nearly all actives have a fitted effect of over 50% in size)
Outline: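 ME-180 HRE-bla cells, 2,000/well, 0.5% dialyzed FBS; 5 hr settle, 17 hr compound at 37C/5% CO2; CCF4-AM reporter read first, then CellTiter-Glo luminescence after 30 min RT.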

[11] = qHTS assay to identify small molecule agonists of H2AX (AID 1224845; active = well fitted activation curve with a large enough effect in the signal ratio in the repeat runs, not every such curve was filed as active; the % refers to the signal ratio)
Outline: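 Wild-type CHO-K1 cells, plated overnight, exposed 3hr at 37C to 15 concentrations (0.76% DMSO final). Lysed, then HTRF anti-pH2AX (S139) cryptate and anti-H2AX-d2 antibodies, 24 hr room temperature; 665/620 nm emission read.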

[12] = qHTS assay to identify small molecule agonists of the hypoxia (HIF-1) signaling pathway (AID 1224846; active = well fitted activation curve with a large enough effect in the signal ratio in the repeat runs, not every such curve was filed as active; the % refers to the signal ratio)
Outline: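 Cell line: CellSensor HRE-bla ME-180; 2,000 cells/well; 0.5% dialyzed FBS; 5 h preincubation; DMSO compound pin transfer; 17 h, 37C, 5% CO2; CCF4-AM added; bla FRET signal scored for activation.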

[13] = qHTS assay to identify small molecule agonists of H2AX - cell viability counter screen (AID 1224847; calls by dose curve; note: top concentration of the series differs between compounds; nearly all actives have a fitted effect of over 30% in size)
Outline: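 Wild-type CHO-K1 cells (10% FBS medium) were plated overnight at 37C, exposed to compounds at 15 concentrations for 3 hr at 37C (0.76% DMSO final), and viability was read as CellTiter-Glo luminescence after 30 min at room temperature.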

[14] = qHTS assay to identify small molecule antagonists of the estrogen related receptor (ERR) signaling pathway from Tox21 library (AID 1224848); note: nearly all actives have a fitted effect of over 50% in size
Outline: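 ERR reporter cell line (from NTP) seeded 2,000 cells/well, rested 6 h at 37 C/5% CO2, then pin-dosed with compounds in DMSO. After 18 h at 37 C, ONE-Glo added; luminescence read after 30 min at room temperature.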

[15] = qHTS assay to identify small molecule agonists of the estrogen related receptor (ERR) signaling pathway from Tox21 library (AID 1224849; calls by dose curve; note: nearly all actives have a fitted effect of over 15% in size); settings: ERR reporter cell line, ONE-Glo luciferase, 18 h; at 92.4 µM (top of the series) unless noted
Outline: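 ERR cells, 6 h pre-incubation 37 C/5% CO2; cpd in DMSO pinned; 18 h 37 C; ONE-Glo added, 30 min RT; luminescence read. Agonist mode, qHTS.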

[16] = qHTS RealTime-Glo MT Cell Viability Assay in HepG2 cells - 24 hour (AID 1224867); note: nearly all actives have a fitted effect of over 50% in size
Outline: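 Cell number in HepG2 cultures estimated from NanoLuc luminescence generated by metabolic reduction of a prosubstrate by living cells. The homogeneous, nonlytic format allowed repeated reads at 0, 8, 16, 24, 32 and 40 h of compound exposure.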

[17] = qHTS RealTime-Glo MT Cell Viability Assay in HEK293 cells - 32 hour (AID 1224868)
Outline: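 Homogeneous bioluminescent viability format in HEK293 cells (600 cells/well). Following 5 h at 37 C/5% CO2, 23 nL compound was pintooled; the signal was measured repeatedly during 40 h incubation.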

[18] = A CellTox Green Cytotoxicity Assay to monitor cytotoxicity in HEK293 cells - 0 hour (AID 1224869); note: nearly all actives have a fitted effect of over 50% in size; note: potency is the fitted concentration of half-maximal effect
Outline: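 Nonlytic real-time cytotoxicity: HEK293 + CellTox Green reagent plated, 5 h preincubation, pintool compound addition (23 nL in DMSO), 37 C for 40 h, fluorescence measured at successive time points.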

[19] = molecular target: Nuclear receptor subfamily 1 group I member 3 (Homo sapiens) (UniProt Q14994); test: qHTS assay to identify small molecule antagonists of the constitutive androstane receptor (CAR) signaling pathway (AID 1224838); note: nearly all actives have a fitted effect of over 40% in size
Outline: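 HepG2-CYP2B6-hCAR cells; 4 h pre-incubation; cpd (15 conc) + CITCO 50 nM final; 24 h, 37 C/5% CO2; ONE-Glo, luminescence.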

Chain of Luciferin 4-monooxygenase (Photinus pyralis) (P08659 whole entry, looked up): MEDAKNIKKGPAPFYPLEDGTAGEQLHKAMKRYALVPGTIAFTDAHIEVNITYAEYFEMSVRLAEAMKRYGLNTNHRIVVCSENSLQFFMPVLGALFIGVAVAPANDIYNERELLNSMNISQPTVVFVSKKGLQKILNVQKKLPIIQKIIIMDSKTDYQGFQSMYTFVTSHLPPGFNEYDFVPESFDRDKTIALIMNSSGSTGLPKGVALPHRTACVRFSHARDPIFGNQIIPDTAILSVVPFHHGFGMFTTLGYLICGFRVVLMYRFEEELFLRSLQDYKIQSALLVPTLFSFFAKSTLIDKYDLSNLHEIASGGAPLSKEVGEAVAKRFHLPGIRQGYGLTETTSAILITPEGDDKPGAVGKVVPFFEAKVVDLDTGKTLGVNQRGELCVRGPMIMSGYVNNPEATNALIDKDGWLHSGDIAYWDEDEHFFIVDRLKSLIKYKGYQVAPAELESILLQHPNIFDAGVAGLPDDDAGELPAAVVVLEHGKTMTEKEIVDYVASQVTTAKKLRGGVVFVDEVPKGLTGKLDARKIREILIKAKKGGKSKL
Chain of Thyrotropin receptor (Homo sapiens) (P16473 whole entry, looked up): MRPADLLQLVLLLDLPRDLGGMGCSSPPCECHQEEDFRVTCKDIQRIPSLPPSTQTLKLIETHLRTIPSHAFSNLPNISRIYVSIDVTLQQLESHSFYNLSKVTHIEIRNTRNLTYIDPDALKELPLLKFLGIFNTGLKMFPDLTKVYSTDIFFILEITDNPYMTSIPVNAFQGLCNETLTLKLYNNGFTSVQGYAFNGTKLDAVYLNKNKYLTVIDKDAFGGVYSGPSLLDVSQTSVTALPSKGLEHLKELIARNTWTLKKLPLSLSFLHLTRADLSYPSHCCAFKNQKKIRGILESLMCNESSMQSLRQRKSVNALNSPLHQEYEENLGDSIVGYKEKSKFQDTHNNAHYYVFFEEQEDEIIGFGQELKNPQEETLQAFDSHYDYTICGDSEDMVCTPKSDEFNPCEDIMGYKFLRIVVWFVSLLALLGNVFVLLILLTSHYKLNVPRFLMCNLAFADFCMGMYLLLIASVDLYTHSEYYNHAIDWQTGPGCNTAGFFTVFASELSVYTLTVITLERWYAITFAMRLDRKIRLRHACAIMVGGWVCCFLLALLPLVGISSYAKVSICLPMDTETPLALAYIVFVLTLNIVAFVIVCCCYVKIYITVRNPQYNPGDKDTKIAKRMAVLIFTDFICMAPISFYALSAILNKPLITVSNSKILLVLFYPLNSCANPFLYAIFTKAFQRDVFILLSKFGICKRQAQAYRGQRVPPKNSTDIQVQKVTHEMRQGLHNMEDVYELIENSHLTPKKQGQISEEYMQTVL
Chain of Nuclear receptor subfamily 1 group I member 3 (Homo sapiens) (Q14994 whole entry, looked up): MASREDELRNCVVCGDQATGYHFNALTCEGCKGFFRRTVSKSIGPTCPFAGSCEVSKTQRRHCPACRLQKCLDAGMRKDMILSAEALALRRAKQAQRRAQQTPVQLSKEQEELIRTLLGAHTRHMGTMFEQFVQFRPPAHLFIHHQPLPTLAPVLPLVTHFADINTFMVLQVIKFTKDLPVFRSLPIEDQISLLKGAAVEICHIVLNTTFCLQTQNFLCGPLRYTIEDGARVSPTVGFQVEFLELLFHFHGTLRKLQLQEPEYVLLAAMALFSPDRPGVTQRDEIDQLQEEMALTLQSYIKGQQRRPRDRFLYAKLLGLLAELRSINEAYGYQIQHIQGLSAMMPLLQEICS

Row | Structure (SMILES) | Potency [1] | Potency [2] | Potency [3] | Potency [4] | Potency [5] | Potency [6] | Potency [7] | outcome [8] | Potency [9] | Potency [10] | outcome [11] | outcome [12] | Potency [13] | Potency [14] | activity change, positive = activation [15] | Potency [16] | Potency [17] | Potency [18] | Potency [19]
1 | O=C(c1ccccc1)C1CCCCC1 | inactive | inactive | inactive | inactive | inactive | inactive | inactive | inactive | inactive | inactive | inactive | inactive | inactive | inactive | 3.6% (inactive) | inactive | inactive | inactive | 
2 | O=C1OC(=O)C2CCCCC12 (configuration not stated) | inactive | inactive | inactive | inactive | inactive | inactive | inactive | inactive |  | inactive | inactive | inactive | inactive | inactive |  | inactive | inactive | inactive | inactive
3 | O=c1n(CCO)c(=O)n(CCO)c(=O)n1CCO | inactive | inactive | inactive | inactive | inactive | inactive |  |  | inactive | inactive | inactive | inactive | inactive |  |  | inactive | inactive | inactive and 43.6 µM (active) | inactive
4 | CC(C)NCC(O)c1ccc(NS(C)(=O)=O)cc1 (configuration not stated) | inactive | inactive | inactive | inactive | inactive | inactive |  |  | inactive | inactive | inactive |  | inactive |  |  | inactive | inactive | inactive | inactive
5 | CCSC(=O)N(CC(C)C)CC(C)C | inactive | inactive | inactive | inactive | inactive | inactive | inactive | inactive |  | inactive | inactive | inactive | inactive | inactive | 3.6% (inactive) | inactive | inactive | inactive | inactive
6 | CC(=O)CC(C)(C)C1CCCCC1 | inactive | inactive | inactive | inactive | inactive | inactive | inactive | inactive |  | inactive | inactive | inactive | inactive | inactive | 0.591% (inactive) | inactive | inactive | inactive | inactive
7 | CC(=O)Nc1c(I)cc(I)c(C(=O)O)c1I | inactive | inactive | inactive | inactive | inactive | inactive | inactive | inactive |  |  | inactive | inactive | inactive | inactive |  | inactive | inactive | inactive | inactive
8 | O=C1CCCC(=O)C1 | inactive | inactive | inactive | inactive | inactive | inactive | inactive | inactive |  |  | inactive | inactive | inactive | inactive | -12.9% (inactive) | inactive |  | inactive | inactive
9 | NS(=O)(=O)c1cc(C(=O)NN2C[C@H]3[C@H]4CCC(C4)[C@H]3C2)ccc1Cl | inactive | inactive | inactive | inactive | inactive | inactive | inactive | inactive | inactive | inactive | inactive | inactive | inactive | inactive | -1.11% [at 42.5 µM] (inactive) | inactive | inactive | inactive | 
10 | Cc1c(O)cccc1O | inactive | inactive | inactive | inactive | inactive | inactive | inactive | inactive |  | inactive | inactive | inactive | inactive | inactive |  | inactive | inactive | inactive | inactive
